Compound activity: PubChem, NMMLSC
RPL19A TOR yeast – RPL19A-GFP expression modulators in yeast, primary screen, cell-based, S. cerevisiae, multiplex flow cytometry, MLPCN; S. cerevisiae RPL19A-GFP strain, 3 h; stronger effect = lower value; 330,000 compounds, 0.3% hits; percent response vs DMSO, % at 10 µM;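 active means percent response vs DMSO below 50%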;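 further: median channel GFP fluorescence of the barcoded RPL19A-GFP strain; ratio of sample median GFP to plate DMSO average so 100% = DMSO; lower means less RPL19A-GFP as with rapamycin TOR inhibition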
AGP1 TOR yeast – modulators of AGP1-GFP expression in yeast TOR pathway, primary screen, cell-based, multiplex flow cytometry, S. cerevisiae, MLPCN library; GFP response vs DMSO, % at 10 µM; 3 h; GFP as percent of DMSO wells; AID 2066, 2009; 320,000 compounds, 0.02% hits;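 active means GFP response relative to DMSO above a set limit, near screen average plus 3 SD, cut at about 150% in these data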;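 further: median GFP channel fluorescence of the gated AGP1 strain per well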
CIT2 TOR yeast – modulators of CIT2-GFP expression in yeast, primary screen, S. cerevisiae, GFP fusion, multiplex flow cytometry, MLPCN library; S. cerevisiae CIT2-GFP strain, 3 h; 100 means same as DMSO wells; GFP response vs DMSO, % at 10 µM; 320,000 compounds, 0.065% hits;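 active means GFP response relative to DMSO above a set limit, near the screen mean plus 3 SD, cut at about 150% in these data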;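 further: ratio of well median GFP fluorescence to mean of DMSO wells on the plate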
MEP2-GFP yeast – modulators of MEP2-GFP levels in yeast, primary screen, S. cerevisiae, multiplex flow cytometry, MLPCN library; S. cerevisiae MEP2-GFP strain, 3 h; 100% = DMSO control level; GFP response vs DMSO, % at 10 µM; 330,000 compounds, 0.51% hits;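 active means GFP response versus DMSO above a set limit, roughly screen mean plus 3 SD, cut at about 180% in these data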;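 further: median GFP fluorescence of the barcode-gated MEP2-GFP cells per well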
LAP4 TOR yeast – modulators of LAP4-GFP expression in yeast, primary screen, S. cerevisiae, multiplex flow cytometry, MLPCN library | 3 h; median GFP as percent of DMSO wells | GFP response vs DMSO, % at 10 µM | 320,000 compounds, 0.34% hits;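 active means GFP response vs DMSO above a set limit, about the screen mean plus 3 SD, cut at about 150% in these data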
LAP4 cherry2 – LAP4-GFP expression modulators in yeast, confirmation, cell-based, second cherry pick, flow cytometry. shares compounds with LAP4 TOR yeast. S. cerevisiae LAP4-GFP strain, 3 h. GFP response vs DMSO, % at 10 µM. 590 compounds, 20% hits. AID 2621, 2010;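 active means GFP signal as percent of the solvent control above about 150%, meaning raised reporter expression, limit read from the data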;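 further: ratio of well median GFP fluorescence to plate DMSO mean so 100% = DMSO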
MEP2-GFP pick2 – modulators of MEP2-GFP levels in yeast, confirmation, S. cerevisiae, flow cytometry GFP, second cherry picks; GFP response vs DMSO, % at 10 µM; 590 compounds, 10% hits; shares compounds with LAP4 TOR yeast; S. cerevisiae MEP2-GFP strain, 3 h;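 active means GFP signal above 150% of the solvent control wells, that is a rise of more than half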;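 further: median channel GFP fluorescence of all gated yeast cells per well; ratio of median GFP to plate DMSO average so 100% = DMSO level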
RPL19A GFP CP2 – RPL19A-GFP modulators in TOR pathway yeast, confirmation, cell-based, S. cerevisiae, flow cytometry, second cherry pick | AID 2623, 2010 | 590 compounds, 3% hits | S. cerevisiae RPL19A-GFP strain, 3 h; stronger effect = lower value; 100% means same as DMSO wells | GFP response vs DMSO, % at 10 µM | shares compounds with LAP4 TOR yeast;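 active means under 65% GFP response relative to DMSO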;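 further: median GFP channel fluorescence per well over the all cells gate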
CIT2 GFP CP2 – modulators of CIT2-GFP expression in yeast, confirmation, flow cytometry, second cherry pick, single plex. shares compounds with LAP4 TOR yeast. S. cerevisiae CIT2-GFP strain, 3 h; DMSO control wells read 100%. GFP response vs DMSO, % at 10 µM. 590 compounds, 8% hits. AID 2624, 2010;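 active means GFP response vs DMSO above about 150%, limit read from the data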;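 further: median green fluorescence per well over all gated yeast cells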
AGP1-GFP pick2 – AGP1-GFP expression modulators, hit retest, confirmation, cell-based, flow cytometry, S. cerevisiae, cherry pick set 2; shares compounds with LAP4 TOR yeast; S. cerevisiae AGP1-GFP strain, 3 h; percent response vs DMSO, % at 10 µM; 590 tested, under 10 active; AID 2643, 2010;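 active means over 150 percent of DMSO response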;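 further: median GFP channel fluorescence over all cells without mother daughter split; sample median GFP divided by mean DMSO control so 100% equals DMSO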
s288c autofluor – compound autofluorescence in yeast s288c, dose response, artefact control for yeast TOR pathway GFP screen, s288c strain; shares compounds with LAP4 TOR yeast; S. cerevisiae s288c, 520 nm autofluorescence, flow cytometry, 3 h; stronger effect = higher value; zero means same as solvent-only cells; fluorescence change (kMESF span) at 33 µM; 610 tested, under 10 active;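 active means fluorescence span over the dose series, or activity score, above about 33, limit read from the data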
An asterisk follows results filed as active; u = inconclusive; x = no result given. Most compounds without a hit are left out; they make up all but 0.89% or so of the library.

SMILES	RPL19A TOR yeast	AGP1 TOR yeast	CIT2 TOR yeast	MEP2-GFP yeast	LAP4 TOR yeast	LAP4 cherry2	MEP2-GFP pick2	RPL19A GFP CP2	CIT2 GFP CP2	AGP1-GFP pick2	others
CCn1c2ccc(C)cc2c2nnc(SCCN3CCOCC3)nc21	94	102	103	99	103	x	x	x	x	x
CCC1(c2ccccc2)ON(c2c(Br)cccc2Br)C1=O (stereo not given)	80	60	82	86	131	124	118	100	113	94	s288c autofluor=0.5
N#CC1=C(N)Oc2cc(O)c(Cl)cc2C1c1cccnc1 (stereo not given)	102	103	107	101	103	x	x	x	x	x
COc1ccc(CCn2c(=N)c(C(=O)NCC3CCCO3)cc3c(=O)n4cccc(C)c4nc32)cc1 (stereo not given)	98	101	100	104	93	x	x	x	x	x
Cn1c(=O)c(C(=O)NNC(=O)c2ccc(Br)cc2)c(O)c2ccccc21	64	72	90	128	127	162*	165*	79	81	86	s288c autofluor=2.5
CCOC(=O)Cn1cc(C(=O)C(=O)N2CCOCC2)c2ccccc21	103	104	109	99	94	x	x	x	x	x
Oc1ccc(CNc2ccccc2)c2cccnc12	95	99	102	105	78	103	124	105	121	103	s288c autofluor=0.4
COc1ccc(C(=O)/C=C2/C(=O)Nc3ccccc32)cc1OC	108	105	102	103	95	x	x	x	x	x	s288c autofluor=-2.1
COc1cccc(N=Nc2ccc(O)c3ncccc23)c1	103	89	104	103	180*	x	x	x	x	x	s288c autofluor=0.2
Cc1ccc(-n2ncc3c(=O)n(CC#N)cnc32)cc1	100	100	103	98	111	x	x	x	x	x
Cc1noc(NC(=O)c2ccccc2C(F)(F)F)c1C#N	109	105	107	103	92	x	x	x	x	x
CN(C)c1ccc(N=Cc2nc(-c3ccccc3)oc2OC(=O)c2cccc(Cl)c2)cc1	105	103	105	99	95	x	x	x	x	x	s288c autofluor=0.71
CC(C)(C)C1CCC(=NNC(=O)C(=O)NCc2ccco2)CC1 (stereo not given)	60	83	84	115	88	96	98	99	105	100
Cc1ccc(NS(=O)(=O)c2cccc(C(=O)O)c2)cc1S(=O)(=O)N1CCOCC1	97	94	101	104	88	x	x	x	x	x
CCOP(=O)(OCC)C(Nc1cccc([N+](=O)[O-])c1)c1ccc(OC)cc1 (stereo not given)	58	40	94	138	99	100	102	101	109	102
Cn1c(C(=O)N2CCOCC2)cc2c(=O)n3ccccc3nc21	61	u	u	143	64	x	x	x	x	x
O=C(Cc1ccc(Cl)cc1)NNC(=S)NC(=O)c1cccs1	109	113	108	104	199*	x	x	x	x	x	s288c autofluor=1.1
O=C(Nc1ccc2c(c1)OCCO2)c1ccc(Cl)c([N+](=O)[O-])c1	91	92	76	86	158*	105	103	97	93	97
O=c1c2sc(-c3ccccc3)cc2nc2n1CCC2	59	60	72	101	121	101	101	59*	90	66	s288c autofluor=0.91
CC(C)c1cc(-c2cc(C(=O)NCc3ccccc3)on2)nc(NCC2CC2)n1	91	80	63	92	144	117	103	96	109	100
CC(=O)c1cccc(NC=C2C(=O)OC3(CCCCC3)OC2=O)c1	106	99	103	111	110	x	x	x	x	x
Cc1ccn2c(NC3CCCC3)c(-c3ccncc3)nc2c1	92	99	102	96	97	x	x	x	x	x
CCCN(CC1CC1)S(=O)(=O)c1ccc(-n2cnnn2)c(OC)c1	104	104	104	99	98	x	x	x	x	x
C#CCOCCOCCOCCNc1nc(N2CCOCC2)nc(N2CCN(C(=O)CCCCCCCCCCNC(=O)[C@H]([C@@H](C)CC)n3cc(CCCCN=C(N)N)nn3)CC2)n1	88	77	90	78	119	x	x	x	x	x
COCc1nnc(NC(=O)c2cc3ccccc3o2)s1	93	78	101	83	81	x	x	x	x	x
O=C1c2ccccc2C(=O)C2OC12 (stereo not given)	79	98	88	132	163*	x	x	x	x	x	s288c autofluor=2.1
O=c1c2ccccc2oc2cc(C#CC3(O)CCCCC3)ccc12	100	84	80	92	153*	106	114	95	107	93
